Results published in the supplement of paper PMC3334620.
The full ranking holds about 33,000 sequences; the median of “E-score (-0.5 to 0.5)” is about -0.016, and the highest 2% start at about 0.31. The sample holds the highest values, similar sequences and a random draw of the others, so the mix is not that of the screen.

Target: Cst6 (UniProt P40535)
Assay: PBM E-score (8-mer binding enrichment) (E-score (-0.5 to 0.5)); higher = stronger / more preferred TF binding
Settings: protein concentration: 200 nM; construct: GST-DNA-binding domain
Experimental: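 Universal 'all 10-mer' protein binding microarrays (Agilent AMADID 015681) probed with GST-tagged S. cerevisiae TFs (full-length or DBD) made by in vitro transcription/translation (PURExpress), about 100-200 nM. Bound TF was detected with fluorescent anti-GST. Each ungapped 8-mer (which stands for itself and its reverse complement) is scored by the PBM enrichment score (E-score), a modified Wilcoxon-Mann-Whitney statistic from -0.5 to +0.5, computed with the Universal PBM Analysis Suite. Scale: above 0.35 generally sequence-specific binding.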

Sequence of UniProt P40535 (P40535 whole entry): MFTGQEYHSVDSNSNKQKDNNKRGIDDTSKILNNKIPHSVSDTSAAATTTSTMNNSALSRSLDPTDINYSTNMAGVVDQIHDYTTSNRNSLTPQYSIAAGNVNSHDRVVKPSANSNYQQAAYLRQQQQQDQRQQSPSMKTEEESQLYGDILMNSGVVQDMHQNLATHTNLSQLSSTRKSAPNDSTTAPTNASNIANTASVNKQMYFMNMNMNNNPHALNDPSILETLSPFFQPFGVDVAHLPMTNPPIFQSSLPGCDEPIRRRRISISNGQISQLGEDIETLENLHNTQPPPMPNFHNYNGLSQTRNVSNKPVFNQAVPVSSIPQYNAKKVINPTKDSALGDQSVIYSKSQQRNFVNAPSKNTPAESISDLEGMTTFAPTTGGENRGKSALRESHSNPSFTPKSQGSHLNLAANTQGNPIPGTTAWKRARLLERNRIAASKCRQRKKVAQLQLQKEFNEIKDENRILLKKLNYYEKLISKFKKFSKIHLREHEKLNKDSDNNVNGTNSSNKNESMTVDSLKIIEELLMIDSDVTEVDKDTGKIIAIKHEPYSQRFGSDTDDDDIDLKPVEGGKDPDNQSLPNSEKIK

Row | Sequence | PBM E-score
1 | AGGGAAGG | -0.28
2 | CTATTTAA | -0.0505
3 | AATTAAAA | 0.187
4 | ATTATGCG | 0.217
5 | AAAGCGGC | 0.151
6 | TCGGACAA | 0.0914
7 | ACCTTTGC | -0.095
8 | CATTCGTC | 0.148
9 | CCGTATAA | 0.225
10 | AGATTACT | 0.144
11 | CTACCACA | -0.155
12 | GGTCATGA | 0.239
13 | CACCAAAC | 0.17
14 | GCACGTCC | -0.0855
15 | AAGTCACT | 0.141
16 | AAAACATG | 0.114
17 | CCGATCTA | -0.27
18 | CTCAAAAC | 0.175
19 | ATGTAATA | 0.415
20 | AAGGCGCT | 0.118
21 | GTGATGTA | 0.465
22 | CGACGTCA | 0.491
23 | GCACCTGC | -0.114
24 | AAATGATG | 0.332
25 | CTCCCACC | -0.335

Row | Sequence | PBM E-score
26 | CCTACGTC | 0.305
27 | ACCCCCGC | -0.33
28 | AATGCCGA | 0.041
29 | GGGAGTCA | -0.153
30 | GAGTCCGA | -0.0585
31 | AACAATAC | 0.156
32 | AGTATGAG | 0.0817
33 | GTTGACGA | 0.192
34 | GCCGCACC | 0.226
35 | GATGACCA | 0.101
36 | GGTAATGA | 0.213
37 | GTAGATGA | 0.181
38 | CAAAGCTA | 0.0247
39 | AGTGACTC | 0.0809
40 | CGATGAAC | -0.0118
41 | CTCCCTGC | -0.218
42 | ATCTCATG | -0.00941
43 | GTCATCTA | 0.368
44 | AATCATTA | 0.28
45 | ATTACGAG | 0.235
46 | GCTCGTCA | 0.238
47 | CGATGTAA | 0.117
48 | GGACGTCC | -0.128
49 | ATTGAGGG | -0.186
50 | ACCGCCGT | 0.209

Row | Sequence | PBM E-score
51 | CAATATGA | 0.245
52 | CATCACCA | 0.372
53 | CCAGTGCA | -0.185
54 | ATTAAGAC | -0.0411
55 | AGTAACTG | 0.00693
56 | CAACGTAG | 0.0788
57 | ATGATTAA | 0.329
58 | ATAATTAG | 0.223
59 | GGGATGTA | -0.0844
60 | AATACGTA | 0.344
61 | GACGTCGA | 0.292
62 | CATACGCA | 0.147
63 | GTCATTAA | 0.394
64 | ACGGCGCA | 0.349
65 | CGCCCACC | -0.0447
66 | GGGGAAAA | -0.101
67 | GTCATGCA | 0.36
68 | AGGCAAAT | 0.164
69 | AGTACGTG | -0.125
70 | CGCTGACA | 0.166
71 | CTAGCTAG | -0.074
72 | AATACGCC | 0.104
73 | CTTATAAA | 0.138
74 | AGAGATCA | -0.0737
75 | ACGGCTCC | 0.256

Row | Sequence | PBM E-score
76 | TGCGTCAA | 0.318
77 | TCCATAAA | 0.123
78 | ATTACGCA | 0.398
79 | ATGCATCA | 0.372
80 | ACGGCAAA | 0.28
81 | ATCCTATC | -0.0914
82 | AATTAATA | 0.39
83 | CAAACTCA | 0.0635
84 | ACTTTAAT | 0.107
85 | ACTGCGTC | 0.147
86 | AAACCATG | -0.0483
87 | AATGACTA | 0.041
88 | ACTTGCTC | -0.198
89 | AGATGACG | 0.473
90 | CAGACAGC | -0.185
91 | AGGGCGGG | -0.0957
92 | GTGCCGCA | 0.362
93 | AATGGTGA | 0.184
94 | GCTCCGAA | -0.0443
95 | AAGTACCT | -0.196
96 | CACACAAA | 0.165
97 | GCTTTAAC | 0.135
98 | ATCTGGGA | -0.197
99 | CTATCGGA | -0.0998
100 | TCTACAGA | -0.0513

Row | Sequence | PBM E-score
101 | ACCGTATA | -0.0183
102 | GTGGTGAA | -0.0462
103 | GATGACGC | 0.473
104 | AAGGCACT | -0.0255
105 | AGCGTCAT | 0.423
106 | ACATAATC | 0.267
107 | ACGTCATA | 0.494
108 | ATTTGCTA | 0.156
109 | CCGTCAGA | -0.0924
110 | AGGTGACA | 0.278
111 | GGACATAA | 0.0407
112 | CGTCACGC | 0.441
113 | CGTAATGA | 0.402
114 | CATAGAGG | -0.0937
115 | ATCATAGA | 0.246
116 | AATGACCT | 0.25
117 | ACTATATA | 0.316
118 | GATTACGA | 0.364
119 | ATGTTGGC | -0.0418
120 | CGCCATGC | 0.0733
121 | CCCGTTCC | -0.132
122 | GGATATAA | 0.236
123 | AAGTGACA | 0.357
124 | CATCATTC | 0.223
125 | AGTCACCC | 0.117

Row | Sequence | PBM E-score
126 | GATACGCA | 0.0359
127 | CATCGTCC | 0.14
128 | CGAAATCA | 0.269
129 | CTTCACAA | -0.0895
130 | TAGTGCCA | -0.123
131 | AGTTGACC | -0.114
132 | CGCAATTA | 0.18
133 | AGATGTCA | 0.298
134 | GACCTTAA | -0.0362
135 | ATGGTGAG | 0.0691
136 | GGAAGAGA | -0.106
137 | CATTAGCG | -0.0563
138 | AGGTGCGA | -0.148
139 | CCCCTTAA | -0.212
140 | TGACGGAA | 0.432
141 | AATATAAA | 0.331
142 | ATGACGGG | 0.258
143 | ATCGGAGA | -0.197
144 | AACGTCAT | 0.489
145 | AAATTATG | 0.164
146 | GTGAGTTA | 0.0284
147 | CGCTGGAC | -0.297
148 | CAAATAAC | 0.37
149 | CCCGCTCA | -0.0513
150 | CTCCTTTA | -0.251

Row | Sequence | PBM E-score
151 | ACTGACGA | 0.201
152 | ACTGTGGG | -0.0161
153 | ATATGATC | 0.234
154 | AATCGTCA | 0.34
155 | GAGCTAAA | -0.0615
156 | CATTACGA | 0.205
157 | ACGGGGCC | 0.00152
158 | ATGCAAAA | 0.22
159 | GGAGATCA | -0.0624
160 | CGTAGATC | 0.143
161 | ACCGGTCA | -0.0152
162 | AGACGTCT | -0.207
163 | AAGATTAC | 0.127
164 | ATGTCACC | 0.465
165 | ATGTGTCA | 0.286
166 | AATCGTCT | 0.11
167 | GTACCAGA | -0.199
168 | ATTTTACG | 0.316
169 | CACGTACA | -0.0529
170 | AATAAATG | 0.302
171 | AGACGCAT | -0.0757
172 | AGCCGATA | -0.0664
173 | AATATAAT | 0.156
174 | TGTCAACA | 0.184
175 | GTTACGGA | 0.11

Row | Sequence | PBM E-score
176 | GCGATGAC | 0.413
177 | AGTAATAC | -0.0264
178 | GTCTAGAC | -0.0977
179 | CGCAGTAG | -0.101
180 | CTTCGTCA | 0.336
181 | AATTATCA | 0.356
182 | CTGTAAGA | 0.0332
183 | GGGATTTA | 0.00892
184 | AGAGTTTA | 0.176
185 | ACGGCAAT | 0.329
186 | CGCGCGGC | 0.378
187 | ACAAGGCG | 0.223
188 | ATCATGAC | 0.446
189 | TAACGTAA | 0.452
190 | CATCGCAG | -0.135
191 | ACGTATTA | 0.33
192 | CATCATAC | 0.374
193 | ATAGAAGG | -0.208
194 | TCTTAAGA | 0.0388
195 | ACGCGTAA | 0.129
196 | CGTGACCA | -0.0809
197 | AGGTCATG | 0.221
198 | ATCATTAC | 0.375
199 | AGGTCAAT | 0.0479
200 | CACAATCA | 0.17

Row | Sequence | PBM E-score
201 | ACACGTCG | -0.0793
202 | AATGACGA | 0.451
203 | CAGGGCCC | -0.335
204 | CTATATAA | 0.147
205 | ATAATGAG | 0.0695
206 | TGACGAAA | 0.477
207 | ACGACGAG | -0.211
208 | CGGGGCTC | -0.307
209 | ACCTCCGT | -0.0629
210 | ACGTAACA | 0.386
211 | ACGCCGAA | 0.0504
212 | CATGCGGC | 0.33
213 | TTACGGAA | 0.178
214 | ACACCAAA | 0.212
215 | AATCATGT | 0.139
216 | ACGTTTCT | -0.0531
217 | ACAGGGCG | 0.0932
218 | TACCGACA | 0.075
219 | CGACGGAA | -0.188
220 | TGCACCAA | -0.0568
221 | CCTCATGC | -0.15
222 | ATGCCGCG | 0.233
223 | AAAGATCT | -0.0274
224 | CCTCATAA | 0.199
